Test results taken from the supplement of paper PMC12067093, “Discovery and optimisation of a covalent ligand for TRIM25 and its application to targeted protein ubiquitination” (Chemical Science, 2025).
Targets with the largest changes are over-represented here; the source holds about 21,000 in all.

Compound: Cc1cc(ccc1-c1ccccc1)C(=O)N1CCCN(CC1)C(=O)CCl [compound 10]
Test: probe-labelled cysteine peptide fold change vs DMSO (competition) (log2 fold change); higher = less target engagement (more negative = stronger competition)
Details: THP-1, incubation time: 4 h
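Further: competitive profiling in live THP-1 cells: cysteine peptides tagged with an iodoacetamide desthiobiotin (IA-DTB) probe, intensity after compound treatment relative to DMSO-treated cells.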

Sequence of UniProt P36507 (P36507 whole entry, looked up): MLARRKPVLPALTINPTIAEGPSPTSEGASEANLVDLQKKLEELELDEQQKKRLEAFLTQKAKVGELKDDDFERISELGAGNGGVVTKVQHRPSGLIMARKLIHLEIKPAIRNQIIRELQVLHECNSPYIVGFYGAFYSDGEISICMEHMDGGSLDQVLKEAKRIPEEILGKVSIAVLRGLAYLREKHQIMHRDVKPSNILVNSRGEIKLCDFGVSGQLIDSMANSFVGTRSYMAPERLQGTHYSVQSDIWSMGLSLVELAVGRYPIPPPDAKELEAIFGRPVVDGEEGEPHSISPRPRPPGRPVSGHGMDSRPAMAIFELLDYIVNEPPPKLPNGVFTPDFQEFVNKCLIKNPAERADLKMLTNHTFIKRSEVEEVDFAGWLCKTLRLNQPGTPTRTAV
Sequence of UniProt P35579 (P35579 whole entry, looked up): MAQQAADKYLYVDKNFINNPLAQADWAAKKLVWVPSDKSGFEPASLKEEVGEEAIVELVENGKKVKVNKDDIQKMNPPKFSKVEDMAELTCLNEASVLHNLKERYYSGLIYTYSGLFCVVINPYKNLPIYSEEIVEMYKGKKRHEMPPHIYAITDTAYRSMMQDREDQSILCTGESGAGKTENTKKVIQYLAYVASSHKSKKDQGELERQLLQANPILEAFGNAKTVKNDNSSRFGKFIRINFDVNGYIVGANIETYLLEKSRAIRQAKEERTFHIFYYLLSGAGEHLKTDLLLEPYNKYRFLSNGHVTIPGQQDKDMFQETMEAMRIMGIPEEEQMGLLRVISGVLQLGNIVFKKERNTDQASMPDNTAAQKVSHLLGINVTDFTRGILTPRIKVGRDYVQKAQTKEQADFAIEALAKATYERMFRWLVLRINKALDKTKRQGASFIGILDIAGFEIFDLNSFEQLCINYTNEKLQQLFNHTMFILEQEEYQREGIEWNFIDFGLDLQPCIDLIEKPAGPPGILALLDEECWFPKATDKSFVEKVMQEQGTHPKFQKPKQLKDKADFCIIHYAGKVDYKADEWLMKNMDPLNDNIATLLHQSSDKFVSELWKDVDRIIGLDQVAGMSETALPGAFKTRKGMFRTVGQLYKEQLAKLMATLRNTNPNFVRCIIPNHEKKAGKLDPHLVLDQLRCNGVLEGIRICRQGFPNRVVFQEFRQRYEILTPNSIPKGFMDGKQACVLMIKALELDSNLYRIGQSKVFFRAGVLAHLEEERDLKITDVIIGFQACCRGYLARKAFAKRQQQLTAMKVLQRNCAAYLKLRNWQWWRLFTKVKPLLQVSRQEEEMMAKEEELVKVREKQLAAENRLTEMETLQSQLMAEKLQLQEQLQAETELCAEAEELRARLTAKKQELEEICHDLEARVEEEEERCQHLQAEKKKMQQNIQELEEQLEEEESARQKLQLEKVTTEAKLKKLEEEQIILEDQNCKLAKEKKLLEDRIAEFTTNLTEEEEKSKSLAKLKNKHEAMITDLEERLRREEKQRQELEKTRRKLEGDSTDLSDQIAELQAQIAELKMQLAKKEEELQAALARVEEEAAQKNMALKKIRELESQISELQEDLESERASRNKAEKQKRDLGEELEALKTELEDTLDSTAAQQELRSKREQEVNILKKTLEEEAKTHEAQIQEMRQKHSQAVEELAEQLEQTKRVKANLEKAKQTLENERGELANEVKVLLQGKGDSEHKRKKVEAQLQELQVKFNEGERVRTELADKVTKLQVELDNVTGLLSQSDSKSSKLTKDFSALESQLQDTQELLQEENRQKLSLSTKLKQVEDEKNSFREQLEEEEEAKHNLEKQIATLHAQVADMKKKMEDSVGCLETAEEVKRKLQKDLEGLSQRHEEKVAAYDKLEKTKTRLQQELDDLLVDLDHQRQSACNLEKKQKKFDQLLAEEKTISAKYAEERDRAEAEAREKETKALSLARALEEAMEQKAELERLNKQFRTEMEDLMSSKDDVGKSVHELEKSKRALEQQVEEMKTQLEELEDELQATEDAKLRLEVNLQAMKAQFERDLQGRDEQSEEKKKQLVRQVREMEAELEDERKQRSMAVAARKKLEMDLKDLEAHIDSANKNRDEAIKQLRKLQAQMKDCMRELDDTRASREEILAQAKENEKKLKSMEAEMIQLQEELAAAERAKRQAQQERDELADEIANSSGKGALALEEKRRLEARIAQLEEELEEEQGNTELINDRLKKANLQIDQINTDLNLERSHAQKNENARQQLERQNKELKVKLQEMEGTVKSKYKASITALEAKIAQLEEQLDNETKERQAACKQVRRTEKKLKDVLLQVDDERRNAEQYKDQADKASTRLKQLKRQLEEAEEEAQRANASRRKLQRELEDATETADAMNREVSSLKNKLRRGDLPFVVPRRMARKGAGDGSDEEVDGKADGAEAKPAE
Sequence of UniProt P48449 (P48449 whole entry, looked up): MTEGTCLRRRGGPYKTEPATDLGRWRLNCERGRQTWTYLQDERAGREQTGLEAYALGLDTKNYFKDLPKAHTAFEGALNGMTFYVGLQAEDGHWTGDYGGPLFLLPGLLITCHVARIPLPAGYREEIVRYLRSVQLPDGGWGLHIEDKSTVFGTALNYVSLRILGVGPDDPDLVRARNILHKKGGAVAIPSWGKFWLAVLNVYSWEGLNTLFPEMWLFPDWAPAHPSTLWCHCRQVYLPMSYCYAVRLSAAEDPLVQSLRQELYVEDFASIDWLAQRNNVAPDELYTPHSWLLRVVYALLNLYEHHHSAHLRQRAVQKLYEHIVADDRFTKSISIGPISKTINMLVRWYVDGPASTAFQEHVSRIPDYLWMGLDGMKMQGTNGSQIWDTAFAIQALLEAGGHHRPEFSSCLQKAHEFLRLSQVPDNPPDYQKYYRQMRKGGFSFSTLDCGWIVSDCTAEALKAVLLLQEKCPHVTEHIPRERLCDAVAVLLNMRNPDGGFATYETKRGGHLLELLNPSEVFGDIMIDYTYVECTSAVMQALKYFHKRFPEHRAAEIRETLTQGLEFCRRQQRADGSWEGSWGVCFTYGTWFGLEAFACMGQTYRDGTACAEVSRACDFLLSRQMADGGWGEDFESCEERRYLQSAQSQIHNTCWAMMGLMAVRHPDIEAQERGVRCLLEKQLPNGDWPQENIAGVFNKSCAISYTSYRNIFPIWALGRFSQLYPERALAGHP
Sequence of UniProt Q8WV92 (Q8WV92 whole entry, looked up): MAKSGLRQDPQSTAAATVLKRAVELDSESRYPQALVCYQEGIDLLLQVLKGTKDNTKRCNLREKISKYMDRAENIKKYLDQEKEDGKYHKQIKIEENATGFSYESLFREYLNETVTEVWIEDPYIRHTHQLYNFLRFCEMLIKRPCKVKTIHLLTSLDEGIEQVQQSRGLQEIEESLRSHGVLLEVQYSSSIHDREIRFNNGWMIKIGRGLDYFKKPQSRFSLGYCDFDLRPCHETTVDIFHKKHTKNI
Sequence of UniProt P49736 (P49736 whole entry, looked up): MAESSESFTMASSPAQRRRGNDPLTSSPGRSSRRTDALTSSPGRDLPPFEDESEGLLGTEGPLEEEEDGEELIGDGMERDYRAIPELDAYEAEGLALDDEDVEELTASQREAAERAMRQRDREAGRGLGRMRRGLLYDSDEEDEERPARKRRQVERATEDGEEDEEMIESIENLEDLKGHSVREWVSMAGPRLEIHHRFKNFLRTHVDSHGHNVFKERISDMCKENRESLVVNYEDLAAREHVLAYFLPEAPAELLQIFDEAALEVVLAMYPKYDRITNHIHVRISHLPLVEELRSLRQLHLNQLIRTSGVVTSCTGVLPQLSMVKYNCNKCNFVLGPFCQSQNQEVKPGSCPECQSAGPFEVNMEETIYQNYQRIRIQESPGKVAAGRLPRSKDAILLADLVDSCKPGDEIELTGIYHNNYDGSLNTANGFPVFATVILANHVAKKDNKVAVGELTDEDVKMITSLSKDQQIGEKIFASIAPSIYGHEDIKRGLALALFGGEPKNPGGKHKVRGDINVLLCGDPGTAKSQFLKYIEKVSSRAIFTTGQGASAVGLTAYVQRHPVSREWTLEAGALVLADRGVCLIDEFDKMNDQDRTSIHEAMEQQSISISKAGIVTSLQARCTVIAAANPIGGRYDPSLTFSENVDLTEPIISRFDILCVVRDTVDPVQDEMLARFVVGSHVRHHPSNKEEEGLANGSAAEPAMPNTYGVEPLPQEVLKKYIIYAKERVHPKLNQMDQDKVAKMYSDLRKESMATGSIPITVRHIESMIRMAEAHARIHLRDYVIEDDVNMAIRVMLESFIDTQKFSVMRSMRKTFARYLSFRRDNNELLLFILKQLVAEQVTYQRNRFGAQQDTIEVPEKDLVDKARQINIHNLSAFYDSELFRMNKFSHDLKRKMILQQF
Sequence of UniProt Q9Y333 (Q9Y333 whole entry, looked up): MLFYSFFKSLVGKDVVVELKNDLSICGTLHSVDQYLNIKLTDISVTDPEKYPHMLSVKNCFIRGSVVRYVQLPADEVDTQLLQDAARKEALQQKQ
Sequence of UniProt P09960 (P09960 whole entry, looked up): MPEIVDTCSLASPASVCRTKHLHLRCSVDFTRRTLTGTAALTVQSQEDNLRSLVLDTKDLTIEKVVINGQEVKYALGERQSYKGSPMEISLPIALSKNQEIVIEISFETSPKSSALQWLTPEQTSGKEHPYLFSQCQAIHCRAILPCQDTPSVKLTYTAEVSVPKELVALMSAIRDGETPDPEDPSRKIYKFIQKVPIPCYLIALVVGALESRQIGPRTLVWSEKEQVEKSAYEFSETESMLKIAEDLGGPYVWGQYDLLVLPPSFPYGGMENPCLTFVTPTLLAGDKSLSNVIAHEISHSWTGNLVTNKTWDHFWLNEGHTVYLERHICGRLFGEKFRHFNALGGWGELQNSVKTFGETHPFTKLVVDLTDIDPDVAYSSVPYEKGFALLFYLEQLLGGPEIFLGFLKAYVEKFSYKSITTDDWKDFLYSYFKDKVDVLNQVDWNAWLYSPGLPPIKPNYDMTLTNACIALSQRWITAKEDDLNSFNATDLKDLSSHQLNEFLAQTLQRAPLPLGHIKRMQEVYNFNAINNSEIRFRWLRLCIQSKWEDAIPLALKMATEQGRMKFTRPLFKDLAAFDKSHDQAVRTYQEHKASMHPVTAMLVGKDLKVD

| Target | probe-labelled cysteine peptide fold change (10 µM) | probe-labelled cysteine peptide fold change (50 µM) |
| --- | --- | --- |
| MAP2K2_P36507_384_SEVEEVDFAGWLCK (UniProt P36507) | 0.0856 | 0.0969 |
| MYADM_Q96S97_279_SRDVSCSR (UniProt Q96S97) | 1.07 | 1.22 |
| LONP1_P36776_909_AGVTCIVLPAENKK (UniProt P36776) | -0.00288 | -0.138 |
| LTA4H_P09960_8_PEIVDTCSLASPASVCR (UniProt P09960) | -0.129 | -0.324 |
| MCTS1_Q9ULC4_144_QHALCVGVMK (UniProt Q9ULC4) | 0.104 | -0.154 |
| MCM4_P33991_328_IAEPSVCGR (UniProt P33991) | 0.0169 | -0.0125 |
| MARS_P56192_309_QWNTLYLCGTDEYGTATETK (UniProt P56192) | -0.0161 | 0.0949 |
| MBTD1_Q05BQ5_288_VSESMQYPFKPCMR (UniProt Q05BQ5) | 0.00855 | 0.00392 |
| LUC7L3_O95232_40+43_YYLCGFCPAELFTNTR (UniProt O95232) | 0.232 | -0.733 |
| LRR1_Q96L50_5_LHCEVEVISR (UniProt Q96L50) | -0.12 | 0.0535 |
| MYCBP2_O75592_505_CLHACGISLFDLEK (UniProt O75592) | 0.122 | 0.236 |
| LIG3_P49916_929_KAADETLCQTK (UniProt P49916) | -0.152 | -1.24 |
| MRC2_Q9UBG0_201_YDNQWFHGCTSTGR (UniProt Q9UBG0) | -2.14 | -2.04 |
| MCEE_Q96PE7_166_DCGGVLVELEQA (UniProt Q96PE7) | -0.0643 | 0.17 |
| MAGT1_Q9H0U3_87_QCVVCK (UniProt Q9H0U3) | -0.137 | 0.464 |
| MAP4K1_Q92918_334+335_SSSLGIPDADCCR (UniProt Q92918) | -0.26 | -1.18 |
| MORC3_Q14149_15_LSALCPK (UniProt Q14149) | -0.27 | -1.37 |
| MACF1_Q9UPN3_3109_EIACGAQSEPFPCMTPRPEGLHYQESDGK (UniProt Q9UPN3) | -0.348 | -0.619 |
| LSM2_Q9Y333_26_NDLSICGTLHSVDQYLNIK (UniProt Q9Y333) | 0.109 | 0.253 |
| MYH9_P35579_671_CIIPNHEKK (UniProt P35579) | -0.188 | -1.18 |
| MGMT_P16455_145_GNPVPILIPCHR (UniProt P16455) | -1.04 | -1.29 |
| MCM2_P49736_223_ISDMCK (UniProt P49736) | -0.124 | -0.178 |
| MORC3_Q14149_671_NDAVILPSCVEAEAK (UniProt Q14149) | -0.296 | -0.0456 |
| MITD1_Q8WV92_226_FSLGYCDFDLRPCHETTVDIFHK (UniProt Q8WV92) | 0.0984 | 0.0591 |
| LSS_P48449_471_CPHVTEHIPR (UniProt P48449) | -0.184 | -0.209 |
| LENG8_Q96PV6_584_SLCMVK (UniProt Q96PV6) | -0.193 | -1.09 |
| MMS19_Q96T76_750_ELLELSCCHSCPFSSTAAAK (UniProt Q96T76) | -0.103 | -1.11 |
| LMAN1_P49257_230_NDYEFCAK (UniProt P49257) | 0.239 | 0.703 |
| MAP4K1_Q92918_335_SSSLGIPDADCCR (UniProt Q92918) | -0.294 | -1.09 |
